Reference: publication PMC12820563, “FoxP3 forms a head-to-head dimer in vivo and stabilizes its multimerization on adjacent microsatellites”
Over roughly 16,000 sequences, “rpm ratio (pull-down/input)” has its median near 0.94; the highest 2% begin near 1.7. Shown is part of a subset that was picked to be rich in the highest values.

Each sequence was assayed against T1, MBP-FoxP1dN (Mus musculus, UniProt P58462 326-579) (assay: PD-seq (MBP pull-down with sequencing); 20 mM Tris-HCl pH 7.5, 100 mM NaCl, 1.5 mM MgCl2, 0.4 uM protein, 0.1 uM dsDNA library, 30 min, room temperature, amylose pull-down; high values mean tight binding). Details: protein: recombinant; tags: His6-MBP; chain copies: 2; dsDNA, one strand shown.
T1 sequence: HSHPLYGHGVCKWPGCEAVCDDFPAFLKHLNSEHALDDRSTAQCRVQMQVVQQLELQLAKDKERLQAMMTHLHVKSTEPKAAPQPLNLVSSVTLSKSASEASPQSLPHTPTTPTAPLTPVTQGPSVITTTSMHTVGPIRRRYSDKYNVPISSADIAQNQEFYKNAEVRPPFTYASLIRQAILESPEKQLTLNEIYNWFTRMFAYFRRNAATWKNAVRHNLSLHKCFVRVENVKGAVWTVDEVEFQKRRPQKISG
Summary of the method: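 Protein and DNA were mixed at 0.4 µM and 0.1 µM and held for 30 min at room temperature in Tris pH 7.5 buffer with NaCl and MgCl2; the protein was a His6-MBP-tagged, N-terminally truncated mouse FoxP3 or FoxP1 fragment from E. coli, and the DNA a Klenow-filled double-stranded degenerate library. Amylose resin captured the complexes, which were washed three times. Binding is read as reads-per-million enrichment of pull-down versus input after Illumina sequencing, with replicates pooled.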

Sequence | binding signal
GATGATTGTTCTCCCAGCTGATGAATTATTATGTTCGAGTAAACAAATTTTCCTAATCTTTCTGTTCAAGCGCCATCTAC | 1.69 RPM ratio (pull-down/input)
GATGATTGTTCTCCCAGCTGATGAATTGCAAAGCTCGAGTAAACAAATTTTCCTAATCTTTCTGTTCAAGCGCCATCTAC | 1.09 RPM ratio (pull-down/input)
GATGATTGTTCTCCCAGCTGATGAATTTTTGCATTCGAGTAAACAAATTTTCCTAATCTTTCTGTTCAAGCGCCATCTAC | 1.48 RPM ratio (pull-down/input)
GATGATTGTTCTCCCAGCTGATGAATTATTTTAGTCGAGTAAACAAATTTTCCTAATCTTTCTGTTCAAGCGCCATCTAC | 1.21 RPM ratio (pull-down/input)
GATGATTGTTCTCCCAGCTGATGAATTCTAGTGGTCGAGTAAACAAATTTTCCTAATCTTTCTGTTCAAGCGCCATCTAC | 0.86 RPM ratio (pull-down/input)
GATGATTGTTCTCCCAGCTGATGAATTATTAGATTCGAGTAAACAAATTTTCCTAATCTTTCTGTTCAAGCGCCATCTAC | 1.08 RPM ratio (pull-down/input)
GATGATTGTTCTCCCAGCTGATGAATTGGTGTCGTCGAGTAAACAAATTTTCCTAATCTTTCTGTTCAAGCGCCATCTAC | 1.04 RPM ratio (pull-down/input)
GATGATTGTTCTCCCAGCTGATGAATTGTATTATTCGAGTAAACAAATTTTCCTAATCTTTCTGTTCAAGCGCCATCTAC | 1.67 RPM ratio (pull-down/input)
GATGATTGTTCTCCCAGCTGATGAATTGATGTGTTCGAGTAAACAAATTTTCCTAATCTTTCTGTTCAAGCGCCATCTAC | 1.5 RPM ratio (pull-down/input)
GATGATTGTTCTCCCAGCTGATGAATTATTTGTATCGAGTAAACAAATTTTCCTAATCTTTCTGTTCAAGCGCCATCTAC | 2 RPM ratio (pull-down/input)
GATGATTGTTCTCCCAGCTGATGAATTTATATTCTCGAGTAAACAAATTTTCCTAATCTTTCTGTTCAAGCGCCATCTAC | 1.04 RPM ratio (pull-down/input)
GATGATTGTTCTCCCAGCTGATGAATTCGTTATTTCGAGTAAACAAATTTTCCTAATCTTTCTGTTCAAGCGCCATCTAC | 1.14 RPM ratio (pull-down/input)
GATGATTGTTCTCCCAGCTGATGAATTACACACATCGAGTAAACAAATTTTCCTAATCTTTCTGTTCAAGCGCCATCTAC | 1.48 RPM ratio (pull-down/input)
GATGATTGTTCTCCCAGCTGATGAATTTACACAATCGAGTAAACAAATTTTCCTAATCTTTCTGTTCAAGCGCCATCTAC | 1.87 RPM ratio (pull-down/input)
GATGATTGTTCTCCCAGCTGATGAATTATTACTGTCGAGTAAACAAATTTTCCTAATCTTTCTGTTCAAGCGCCATCTAC | 1.17 RPM ratio (pull-down/input)
GATGATTGTTCTCCCAGCTGATGAATTGTTGCTCTCGAGTAAACAAATTTTCCTAATCTTTCTGTTCAAGCGCCATCTAC | 1.39 RPM ratio (pull-down/input)
GATGATTGTTCTCCCAGCTGATGAATTTTATCTGTCGAGTAAACAAATTTTCCTAATCTTTCTGTTCAAGCGCCATCTAC | 0.918 RPM ratio (pull-down/input)
GATGATTGTTCTCCCAGCTGATGAATTGTGTATTTCGAGTAAACAAATTTTCCTAATCTTTCTGTTCAAGCGCCATCTAC | 1.75 RPM ratio (pull-down/input)
GATGATTGTTCTCCCAGCTGATGAATTGGCCAACTCGAGTAAACAAATTTTCCTAATCTTTCTGTTCAAGCGCCATCTAC | 0.833 RPM ratio (pull-down/input)
GATGATTGTTCTCCCAGCTGATGAATTTTCATCCTCGAGTAAACAAATTTTCCTAATCTTTCTGTTCAAGCGCCATCTAC | 0.875 RPM ratio (pull-down/input)
GATGATTGTTCTCCCAGCTGATGAATTTGTGTCGTCGAGTAAACAAATTTTCCTAATCTTTCTGTTCAAGCGCCATCTAC | 1.23 RPM ratio (pull-down/input)
GATGATTGTTCTCCCAGCTGATGAATTTGATATTTCGAGTAAACAAATTTTCCTAATCTTTCTGTTCAAGCGCCATCTAC | 1.13 RPM ratio (pull-down/input)

Sequence | binding signal
GATGATTGTTCTCCCAGCTGATGAATTCAGTCTATCGAGTAAACAAATTTTCCTAATCTTTCTGTTCAAGCGCCATCTAC | 0.905 RPM ratio (pull-down/input)
GATGATTGTTCTCCCAGCTGATGAATTAATAATATCGAGTAAACAAATTTTCCTAATCTTTCTGTTCAAGCGCCATCTAC | 1.51 RPM ratio (pull-down/input)
GATGATTGTTCTCCCAGCTGATGAATTATATAAATCGAGTAAACAAATTTTCCTAATCTTTCTGTTCAAGCGCCATCTAC | 1.16 RPM ratio (pull-down/input)
GATGATTGTTCTCCCAGCTGATGAATTCATGATGTCGAGTAAACAAATTTTCCTAATCTTTCTGTTCAAGCGCCATCTAC | 1.21 RPM ratio (pull-down/input)
GATGATTGTTCTCCCAGCTGATGAATTGCAATGTTCGAGTAAACAAATTTTCCTAATCTTTCTGTTCAAGCGCCATCTAC | 1.42 RPM ratio (pull-down/input)
GATGATTGTTCTCCCAGCTGATGAATTATGTTGATCGAGTAAACAAATTTTCCTAATCTTTCTGTTCAAGCGCCATCTAC | 2.81 RPM ratio (pull-down/input)
GATGATTGTTCTCCCAGCTGATGAATTTGCAGCATCGAGTAAACAAATTTTCCTAATCTTTCTGTTCAAGCGCCATCTAC | 1.09 RPM ratio (pull-down/input)
GATGATTGTTCTCCCAGCTGATGAATTTTGACAATCGAGTAAACAAATTTTCCTAATCTTTCTGTTCAAGCGCCATCTAC | 1.26 RPM ratio (pull-down/input)
GATGATTGTTCTCCCAGCTGATGAATTGAGTGTATCGAGTAAACAAATTTTCCTAATCTTTCTGTTCAAGCGCCATCTAC | 1.16 RPM ratio (pull-down/input)
GATGATTGTTCTCCCAGCTGATGAATTGTATACATCGAGTAAACAAATTTTCCTAATCTTTCTGTTCAAGCGCCATCTAC | 2.35 RPM ratio (pull-down/input)
GATGATTGTTCTCCCAGCTGATGAATTCTTTATATCGAGTAAACAAATTTTCCTAATCTTTCTGTTCAAGCGCCATCTAC | 1.02 RPM ratio (pull-down/input)
GATGATTGTTCTCCCAGCTGATGAATTTGTGTATTCGAGTAAACAAATTTTCCTAATCTTTCTGTTCAAGCGCCATCTAC | 1.98 RPM ratio (pull-down/input)
GATGATTGTTCTCCCAGCTGATGAATTTTGCATTTCGAGTAAACAAATTTTCCTAATCTTTCTGTTCAAGCGCCATCTAC | 1.29 RPM ratio (pull-down/input)
GATGATTGTTCTCCCAGCTGATGAATTCCTATCTTCGAGTAAACAAATTTTCCTAATCTTTCTGTTCAAGCGCCATCTAC | 0.802 RPM ratio (pull-down/input)
GATGATTGTTCTCCCAGCTGATGAATTGCAGATGTCGAGTAAACAAATTTTCCTAATCTTTCTGTTCAAGCGCCATCTAC | 1.27 RPM ratio (pull-down/input)
GATGATTGTTCTCCCAGCTGATGAATTATTGATTTCGAGTAAACAAATTTTCCTAATCTTTCTGTTCAAGCGCCATCTAC | 1.72 RPM ratio (pull-down/input)
GATGATTGTTCTCCCAGCTGATGAATTGGATAGCTCGAGTAAACAAATTTTCCTAATCTTTCTGTTCAAGCGCCATCTAC | 0.85 RPM ratio (pull-down/input)
GATGATTGTTCTCCCAGCTGATGAATTTATGCAGTCGAGTAAACAAATTTTCCTAATCTTTCTGTTCAAGCGCCATCTAC | 1.11 RPM ratio (pull-down/input)
GATGATTGTTCTCCCAGCTGATGAATTGTGGGAATCGAGTAAACAAATTTTCCTAATCTTTCTGTTCAAGCGCCATCTAC | 1.08 RPM ratio (pull-down/input)
GATGATTGTTCTCCCAGCTGATGAATTTCAGTCATCGAGTAAACAAATTTTCCTAATCTTTCTGTTCAAGCGCCATCTAC | 1 RPM ratio (pull-down/input)
GATGATTGTTCTCCCAGCTGATGAATTCTGTTGTTCGAGTAAACAAATTTTCCTAATCTTTCTGTTCAAGCGCCATCTAC | 2.6 RPM ratio (pull-down/input)
GATGATTGTTCTCCCAGCTGATGAATTTTGATATTCGAGTAAACAAATTTTCCTAATCTTTCTGTTCAAGCGCCATCTAC | 1.19 RPM ratio (pull-down/input)

Sequence | binding signal
GATGATTGTTCTCCCAGCTGATGAATTCCCTTTCTCGAGTAAACAAATTTTCCTAATCTTTCTGTTCAAGCGCCATCTAC | 0.783 RPM ratio (pull-down/input)
GATGATTGTTCTCCCAGCTGATGAATTAGCGCACTCGAGTAAACAAATTTTCCTAATCTTTCTGTTCAAGCGCCATCTAC | 0.88 RPM ratio (pull-down/input)
GATGATTGTTCTCCCAGCTGATGAATTGCGATGCTCGAGTAAACAAATTTTCCTAATCTTTCTGTTCAAGCGCCATCTAC | 1.2 RPM ratio (pull-down/input)
GATGATTGTTCTCCCAGCTGATGAATTATTGGCTTCGAGTAAACAAATTTTCCTAATCTTTCTGTTCAAGCGCCATCTAC | 1.1 RPM ratio (pull-down/input)
GATGATTGTTCTCCCAGCTGATGAATTTGCCACCTCGAGTAAACAAATTTTCCTAATCTTTCTGTTCAAGCGCCATCTAC | 0.982 RPM ratio (pull-down/input)
GATGATTGTTCTCCCAGCTGATGAATTGTTGTGCTCGAGTAAACAAATTTTCCTAATCTTTCTGTTCAAGCGCCATCTAC | 2.06 RPM ratio (pull-down/input)
GATGATTGTTCTCCCAGCTGATGAATTTCTATAATCGAGTAAACAAATTTTCCTAATCTTTCTGTTCAAGCGCCATCTAC | 1.1 RPM ratio (pull-down/input)
GATGATTGTTCTCCCAGCTGATGAATTCATTCGGTCGAGTAAACAAATTTTCCTAATCTTTCTGTTCAAGCGCCATCTAC | 0.807 RPM ratio (pull-down/input)
GATGATTGTTCTCCCAGCTGATGAATTTAGGAGATCGAGTAAACAAATTTTCCTAATCTTTCTGTTCAAGCGCCATCTAC | 0.968 RPM ratio (pull-down/input)
GATGATTGTTCTCCCAGCTGATGAATTTTTTTTCTCGAGTAAACAAATTTTCCTAATCTTTCTGTTCAAGCGCCATCTAC | 0.756 RPM ratio (pull-down/input)
GATGATTGTTCTCCCAGCTGATGAATTAAAGGTTTCGAGTAAACAAATTTTCCTAATCTTTCTGTTCAAGCGCCATCTAC | 0.867 RPM ratio (pull-down/input)
GATGATTGTTCTCCCAGCTGATGAATTAATTTCCTCGAGTAAACAAATTTTCCTAATCTTTCTGTTCAAGCGCCATCTAC | 0.884 RPM ratio (pull-down/input)
GATGATTGTTCTCCCAGCTGATGAATTGCGATAATCGAGTAAACAAATTTTCCTAATCTTTCTGTTCAAGCGCCATCTAC | 1.43 RPM ratio (pull-down/input)
GATGATTGTTCTCCCAGCTGATGAATTTTTGGTTTCGAGTAAACAAATTTTCCTAATCTTTCTGTTCAAGCGCCATCTAC | 0.984 RPM ratio (pull-down/input)
GATGATTGTTCTCCCAGCTGATGAATTTTTTCTGTCGAGTAAACAAATTTTCCTAATCTTTCTGTTCAAGCGCCATCTAC | 0.986 RPM ratio (pull-down/input)
GATGATTGTTCTCCCAGCTGATGAATTTGTTTATTCGAGTAAACAAATTTTCCTAATCTTTCTGTTCAAGCGCCATCTAC | 2.89 RPM ratio (pull-down/input)
GATGATTGTTCTCCCAGCTGATGAATTACTACTATCGAGTAAACAAATTTTCCTAATCTTTCTGTTCAAGCGCCATCTAC | 1.24 RPM ratio (pull-down/input)
GATGATTGTTCTCCCAGCTGATGAATTTTGTGTATCGAGTAAACAAATTTTCCTAATCTTTCTGTTCAAGCGCCATCTAC | 2.15 RPM ratio (pull-down/input)
GATGATTGTTCTCCCAGCTGATGAATTCAACTAGTCGAGTAAACAAATTTTCCTAATCTTTCTGTTCAAGCGCCATCTAC | 0.877 RPM ratio (pull-down/input)
GATGATTGTTCTCCCAGCTGATGAATTTTCCACTTCGAGTAAACAAATTTTCCTAATCTTTCTGTTCAAGCGCCATCTAC | 0.903 RPM ratio (pull-down/input)
